# Screens from PubChem.
# Compounds with a hit are over-represented: about 10% of the library has one in this group of screens.
# G9a block: qHTS Assay for Inhibitors of Histone Lysine Methyltransferase G9a; Histone-lysine N-methyltransferase EHMT2 (Homo sapiens), Q96KQ7; G9a H3K9 monomethylation, AlphaScreen, 2 h; Potency, µM (titrated, usually from 102 µM), for the others: at the top dose activity, negative = inhibition, hits mostly inhibitors; actives 8.8% (n = 350,000); AID 504332, 2011; also: % is scaled to controls: 0 for no effect and ±100 for the full control effect; nearly all actives have a fitted effect of over 75% in size
#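 Methyltransferase reactions run at room temperature for 2 h (20 nM enzyme, 500 nM biotin-H3K9 peptide, 20 uM SAM) after a 15 min compound preincubation; product detected by AlphaScreen beads and anti-H3K9me1 antibody.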
# HP1b chromo inh: HTS for Inhibitors of HP1-beta Chromodomain Interactions with Methylated Histone Tails | AlphaScreen HP1-beta / biotin-H3K9me3 peptide binding | Potency, µM (top dose mostly 114 µM), inactives show at the top dose activity change, negative = inhibition, usual class: inhibitors | actives 0.56% (n = 390,000); also: nearly all actives have a fitted effect of over 70% in size
#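 AlphaScreen: HP1-beta (50 nM) preformed 30 min with biotin-H3(1-18)K9me3 peptide (50 nM) in PBS pH 7.4, 0.01% Tween-20. Compound added for 30 min at RT, then streptavidin donor/nickel chelate acceptor beads (10 ug/mL) for 30 min.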
# BAZ2B inh: qHTS Assay for Inhibitors of BAZ2B | Bromodomain adjacent to zinc finger domain protein 2B (Homo sapiens), Q9UIF8 | AlphaScreen BAZ2B-H3K14Ac peptide displacement | Potency, µM (doses to about 114 µM), for the others: at the top dose activity change, negative = inhibition, usual class: inhibitors | actives 4.4% (n = 360,000); also: % is scaled to controls: 0 for no effect and ±100 for the full control effect; nearly all actives have a fitted effect of over 60% in size
#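 Multi-concentration screen (max 110 uM) measuring displacement of acetylated histone H3 peptide from BAZ2B by AlphaScreen, using 50 nM protein, 50 nM peptide and 10 ug/mL streptavidin donor plus Ni-chelate acceptor beads.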
# GLS inh: qHTS for Inhibitors of Glutaminase (GLS). GLS enzymatic activity, qHTS titration. actives 0.21% (n = 410,000). AID 624170, 2012. Potency, µM (highest dose often 45.5 µM), for inactives: at the highest dose activity change, negative = inhibition, usual class: inhibitors. Glutaminase kidney isoform, mitochondrial (Homo sapiens), O94925; also: % is scaled to controls: 0 for no effect and ±100 for the full control effect
# Target sequence (O94925 whole entry, looked up, canonical isoform): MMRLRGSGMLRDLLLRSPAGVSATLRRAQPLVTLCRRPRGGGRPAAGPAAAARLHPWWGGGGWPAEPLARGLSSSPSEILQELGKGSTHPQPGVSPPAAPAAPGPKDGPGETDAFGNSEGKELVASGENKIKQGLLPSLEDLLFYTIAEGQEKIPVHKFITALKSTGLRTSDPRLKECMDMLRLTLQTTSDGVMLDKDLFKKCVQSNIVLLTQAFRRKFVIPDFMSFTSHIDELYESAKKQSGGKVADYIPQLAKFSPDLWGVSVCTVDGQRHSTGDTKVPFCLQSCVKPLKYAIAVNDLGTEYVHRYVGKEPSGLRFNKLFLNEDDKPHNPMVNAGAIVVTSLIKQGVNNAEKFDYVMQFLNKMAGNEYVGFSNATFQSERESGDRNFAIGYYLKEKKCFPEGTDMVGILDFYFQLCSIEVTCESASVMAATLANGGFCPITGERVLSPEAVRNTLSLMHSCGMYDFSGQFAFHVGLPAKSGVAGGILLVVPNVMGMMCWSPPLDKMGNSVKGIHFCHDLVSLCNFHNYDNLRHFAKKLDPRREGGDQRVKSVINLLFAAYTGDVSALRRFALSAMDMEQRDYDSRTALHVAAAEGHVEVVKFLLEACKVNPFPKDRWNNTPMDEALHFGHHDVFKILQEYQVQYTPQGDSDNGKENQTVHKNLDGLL
#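 Human kidney-isoform GLS in 45 mM KH2PO4 pH 8.2, 0.02% Tween-20, with compound, started with 1mM L-Glutamine (added stock). Glutamate oxidase/HRP/Amplex red coupled fluorescence read at start and after 30 min at RT.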
# JMJD2A Tudor inh: qHTS Assay for Inhibitors of JMJD2A-Tudor Domain. AID 504339, 2011. actives 4.4% (n = 390,000). Potency, µM (highest dose often 114 µM), without a hit: at the top dose activity change, negative = inhibition, most hits filed as inhibitors. AlphaScreen JMJD2A-Tudor / H3K4me3 peptide binding. Lysine-specific demethylase 4A (Homo sapiens), O75164; also: % is scaled to controls: 0 for no effect and ±100 for the full control effect; nearly all actives have a fitted effect of over 50% in size
# * = called active by the depositor; ? = inconclusive; nt = no result shown; [ ] = dose if it differs, or a comment. Calls follow the shape of the dose curve; as a rule, active = well fitted curve in the direction sought with a large enough effect; inconclusive = small, poorly fitted or top-dose-only effect, or another doubt; inactive = no such curve, though single readings can be large; an effect the other way counts as inactive or inconclusive. Potency is read from the fitted curve at half-maximal effect.
SMILES,G9a block,HP1b chromo inh,BAZ2B inh,GLS inh,JMJD2A Tudor inh
COc1cccc(C(=O)c2ccncc2C(=O)O)c1OC,nt,nt,nt,0%,nt
Cc1ccc(OCC(=O)Nc2ccc(O)c(C(=O)O)c2)cc1C,35µM*,9%,5%,50%,-17%
CCOC(=O)N1CCN(/[N+]([O-])=N/Oc2ccc([N+](=O)[O-])cc2[N+](=O)[O-])CC1,18µM*,63%,nt,nt,-19%
CN1CC[C@H](CN2c3ccccc3Sc3ccccc32)C1,16µM*,nt,nt,16%,nt
Cc1nnc(NCC=Cc2ccccc2)s1,nt,nt,nt,4%,nt
Cc1ccc(SC(C)C(=O)Nc2ncn[nH]2)cc1 (centres undefined),?,41%,56µM*,4%,-22%
Cc1cccc(Cl)c1OCCCN1CCOCC1,10µM*,?,?,9%,1.6µM*
CSCC[C@H]1COC[C@@H](Cc2ccccc2)N1c1ccccc1,nt,nt,nt,0%,nt
O=C(NCc1ccccc1)c1ncn(Cc2ccccc2)c1C(=O)NCc1ccccc1,-6%[2.33 µM],60%,13%,2%,6%
Cc1ccc(S(=O)(=O)c2nc(S(C)(=O)=O)sc2N2CCCCCC2)cc1,nt,36%,-34%,-10%,?
CC(=O)c1ccc(NC(=O)c2cc(C)nc3c2c(C)nn3-c2ccc(C)cc2)cc1,-9%[59 µM],18%,9%[57.1 µM],1%,-8%
Cc1cc(-c2ccco2)n(CC(=O)NCc2ccco2)n1,50µM*,31%,1%,-6%,-24%
Cc1cc(NS(=O)(=O)c2ccc(NC(=O)c3ccc(Cl)nc3)cc2)nc(C)n1,nt,nt,nt,-1%,nt
CCCCCc1ccc2cc(C#N)ccc2n1,nt,nt,nt,-14%,nt
C=CCn1c(SCC(C)=O)nnc1-c1cc(-c2ccccc2)sc1N,11µM*,-23%,?,15%,?
NC(N)=NS(=O)(=O)c1ccc(NC(=S)NC(=O)c2ccc3c(c2)OCO3)cc1,45µM*,14%,-27%,-1%,-3%
COc1ccc(N2CCCC2)c(NC(=O)COc2ccccc2Cl)c1,35µM*,-7%,?,-20%,-13%
COc1c(/C=N/NC(=O)c2ccccc2O)c(CCN(C)C(C)=O)cc2c1OCO2,42%[59 µM],21%,-9%,1%,0%
CC(C)CC(=O)N(Cc1ccccc1)S(=O)(=O)c1ccc2c(c1)oc(=O)n2C,14%[59 µM],77%,23%,-1%,-2%
CCCCCc1c(O)c2ccccc2[nH]c1=O,8%[59 µM],10%,12%,20%,-18%
COc1ccccc1NS(=O)(=O)c1ccc(C)c(C(=O)N2CCN(c3ccc(O)cc3)CC2)c1,nt,-34%,nt,-21%,28µM*
Clc1ccc(Nc2nc(C3CC3)cs2)cc1,40µM*,29%,-6%,23%,-34%
Cc1cc(Cl)ccc1-n1c(-c2cccnc2)n[nH]c1=S,10µM*,44%,4%,1%,28µM*
N#Cc1cccc(NC(=O)c2cc(C3CCCCN3C(=O)c3cccs3)on2)c1 (centres undefined),nt,nt,nt,-1%,nt
CC1(C)CC(=O)c2cnc(N3CCc4ccccc43)nc2C1,84%,182%,59%,0%,142%
SMILES,G9a block,HP1b chromo inh,BAZ2B inh,GLS inh,JMJD2A Tudor inh
Cc1ccc(C)c(C(=O)COC(=O)Cn2c(C)csc2=O)c1,79µM*,17%,-9%,2%,-8%
Cc1cc(=O)oc2cc(OCC(=O)NCCc3nc4ccccc4[nH]3)ccc12,50µM*,15%,3%,-5%,-13%
O=c1c(N=Nc2ccc(O)cc2)c(-c2ccccc2)[nH]n1-c1ccc([N+](=O)[O-])cc1,7.1µM*,-8%,-29%,-5%,?
Cc1ccccc1-n1c(C)cc(/C=C2/C(=N)N3C(c4ccccc4)=CSC3=NC2=O)c1C,?,-1%,-7%,6%,-28%
CSc1ncccc1C(=O)OCC(=O)c1[nH]c(C)c(C(C)=O)c1C,15%[12.7 µM],10%,-13%,4%,-29%
Cc1c(C)n(CC(O)CN2CCOCC2)c2ccccc12 (centres undefined),13µM*,71µM*,nt,-21%,22µM*
CC(C)C[C@@H](/C=C/S(C)(=O)=O)NC(=O)[C@H](CC(C)C)NC(=O)[C@H](CC(C)C)NC(=O)OCc1ccccc1,36%[59 µM],nt,nt,nt,nt
O=C(c1ccoc1)N1CCN(c2cc(-c3cccnc3)nc3cc(-c4cccc(Cl)c4)nn23)CC1,nt,nt,nt,20%,nt
CC(=O)c1c(C)n(-c2cccc(Cl)c2)c2ccc(O)cc12,35µM*,8%,0%,-4%,-20%
Cc1ccc2sc(N(CCCN(C)C)C(=O)c3ccco3)nc2c1C,?,7%,-27%,4%,?
Cc1ccc(C)c(OCC(=O)Nc2ccc(S(=O)(=O)Nc3ccccn3)cc2)c1,50µM*,-16%,-5%,2%,-23%[57.1 µM]
Cc1ccc([N+](=O)[O-])cc1N=Nc1c(C)[nH]n(C(N)=S)c1=O,-20%,43%,-2%,4%,-5%
O=C(O)C(Cc1c[nH]c2ccccc12)NS(=O)(=O)c1ccc(Br)cc1 (centres undefined),?,?,-21%,23%,28µM*
O=C(OCC(=O)N1CCc2ccccc2C1)c1c(F)cccc1Cl,nt,58%,nt,-3%,13%
CCN(CC)CCN(C(=O)CCS(=O)(=O)c1ccccc1)c1nc2cc(C)cc(C)c2s1,35µM*,51%,-15%,1%,-22%
COc1ccc(CC(=O)N(CCC2=CCCCC2)c2c(N)n(Cc3ccccc3)c(=O)[nH]c2=O)cc1,nt,nt,nt,4%,nt
CC(NC(=O)CN1c2cccc3cccc(c23)S1(=O)=O)c1ccc(S(N)(=O)=O)cc1 (centres undefined),-34%[59 µM],-8%,-12%,-4%,-26%
Cc1ccc(N/C(=C\C(=O)c2ccccc2)C(=O)O)cc1,?,6%,56µM*,-15%,?
